According to paper PMC7862700, “An all-to-all approach to the identification of sequence-specific readers for epigenetic DNA modifications on cytosine”:

Experiments:
Assay in all cases: DAPPL (digital affinity profiling via proximity ligation, sequencing); 10 mM Tris-HCl pH 7.5, 50 mM NaCl, 1 mM DTT, 4% glycerol, room temperature, 30 min; GST-TFs on glutathione beads, 16-mer random dsDNA library, 0.1% formaldehyde crosslink after washing; high values mean tight binding
Details in all cases: protein: recombinant; tags: N-terminal GST; dsDNA, one strand shown
ERF = molecular target: T1, ERF (Homo sapiens, UniProt P50548 1-548)
T1 sequence: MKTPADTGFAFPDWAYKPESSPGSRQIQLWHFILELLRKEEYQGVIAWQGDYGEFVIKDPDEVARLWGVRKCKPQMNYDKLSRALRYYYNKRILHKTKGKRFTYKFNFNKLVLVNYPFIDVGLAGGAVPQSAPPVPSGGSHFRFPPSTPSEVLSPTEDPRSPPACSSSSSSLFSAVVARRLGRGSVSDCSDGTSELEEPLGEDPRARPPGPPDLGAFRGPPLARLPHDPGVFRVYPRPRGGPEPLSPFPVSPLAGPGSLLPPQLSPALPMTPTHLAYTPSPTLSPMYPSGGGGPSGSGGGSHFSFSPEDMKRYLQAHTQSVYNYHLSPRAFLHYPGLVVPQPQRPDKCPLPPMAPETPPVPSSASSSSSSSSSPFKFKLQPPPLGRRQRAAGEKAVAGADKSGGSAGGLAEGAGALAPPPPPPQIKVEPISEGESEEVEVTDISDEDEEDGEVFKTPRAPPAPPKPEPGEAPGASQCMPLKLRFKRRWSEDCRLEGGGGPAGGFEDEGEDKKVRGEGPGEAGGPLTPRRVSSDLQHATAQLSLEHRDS
Summary of the method: (§1)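 Human transcription factors fused to GST were expressed in yeast, captured on glutathione beads, given DNA barcodes and pooled with a GST-only negative control. Pools were incubated with 200 nmole of a 16-mer random double-stranded DNA library in Tris/NaCl/DTT/glycerol buffer at room temperature for 30 min. They were then washed, crosslinked with 0.1% formaldehyde, proximity-ligated (BsaI/T4 ligase, 1 h, 37 °C), PCR-amplified and sequenced on an Illumina NextSeq500. Binding signal is each 6-mer's read frequency for a factor divided by its frequency for the GST control.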

ETV3L = molecular target: T2, ETV3L (Homo sapiens, UniProt Q6ZN32 1-361)
T2 sequence: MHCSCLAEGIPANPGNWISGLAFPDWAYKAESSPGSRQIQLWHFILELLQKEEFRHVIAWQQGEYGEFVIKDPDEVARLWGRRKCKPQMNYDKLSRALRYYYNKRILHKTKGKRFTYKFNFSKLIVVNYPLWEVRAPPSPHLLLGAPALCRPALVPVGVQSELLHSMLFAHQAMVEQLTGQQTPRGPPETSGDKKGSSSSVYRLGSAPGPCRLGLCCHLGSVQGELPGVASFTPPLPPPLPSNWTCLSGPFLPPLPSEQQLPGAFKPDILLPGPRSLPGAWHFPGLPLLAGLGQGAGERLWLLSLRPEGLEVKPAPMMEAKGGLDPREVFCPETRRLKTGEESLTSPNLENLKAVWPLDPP
Summary of the method: as §1

ETS2 = molecular target: T3, ETS2 (Homo sapiens, UniProt P15036 1-469)
T3 sequence: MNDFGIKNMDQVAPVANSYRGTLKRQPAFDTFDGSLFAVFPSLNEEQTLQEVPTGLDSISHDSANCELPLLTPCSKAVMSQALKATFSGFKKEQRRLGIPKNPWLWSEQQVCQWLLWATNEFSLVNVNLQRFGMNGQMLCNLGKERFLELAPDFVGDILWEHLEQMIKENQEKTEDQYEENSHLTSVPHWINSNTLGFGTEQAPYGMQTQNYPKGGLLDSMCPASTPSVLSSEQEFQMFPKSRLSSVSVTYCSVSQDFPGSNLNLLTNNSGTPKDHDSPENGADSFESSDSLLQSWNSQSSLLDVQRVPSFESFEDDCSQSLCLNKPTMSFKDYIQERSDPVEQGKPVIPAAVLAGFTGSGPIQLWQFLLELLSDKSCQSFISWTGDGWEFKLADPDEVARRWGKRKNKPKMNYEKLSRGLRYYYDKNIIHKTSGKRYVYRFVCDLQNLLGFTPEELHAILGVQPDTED
Summary of the method: as §1

SPDEF = molecular target: T4, SPDEF (Homo sapiens, UniProt O95238 1-335)
T4 sequence: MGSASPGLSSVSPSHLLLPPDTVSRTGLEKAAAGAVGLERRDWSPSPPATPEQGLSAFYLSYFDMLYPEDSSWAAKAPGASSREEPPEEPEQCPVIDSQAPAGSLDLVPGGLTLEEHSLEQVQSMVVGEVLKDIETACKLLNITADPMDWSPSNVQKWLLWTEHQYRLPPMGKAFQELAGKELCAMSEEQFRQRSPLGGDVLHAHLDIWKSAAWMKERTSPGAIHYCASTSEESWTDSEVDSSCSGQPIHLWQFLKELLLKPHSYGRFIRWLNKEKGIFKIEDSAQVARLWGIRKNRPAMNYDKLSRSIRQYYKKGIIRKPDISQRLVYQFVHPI
Summary of the method: as §1

ETV7 = molecular target: T5, ETV7 (Homo sapiens, UniProt Q9Y603 1-341)
T5 sequence: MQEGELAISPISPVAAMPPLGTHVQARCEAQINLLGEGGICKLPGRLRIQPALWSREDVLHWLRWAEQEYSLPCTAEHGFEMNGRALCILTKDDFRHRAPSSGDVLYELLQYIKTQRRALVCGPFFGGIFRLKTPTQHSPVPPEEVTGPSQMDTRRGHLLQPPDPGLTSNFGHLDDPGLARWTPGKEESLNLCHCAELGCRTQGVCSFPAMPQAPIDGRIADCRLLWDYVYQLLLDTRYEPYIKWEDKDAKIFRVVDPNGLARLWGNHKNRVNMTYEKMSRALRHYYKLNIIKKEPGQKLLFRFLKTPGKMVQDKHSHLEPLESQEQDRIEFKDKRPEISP
Summary of the method: as §1

ELF5 = molecular target: T6, ELF5 (Homo sapiens, UniProt Q9UKW6-2 1-255)
T6 sequence: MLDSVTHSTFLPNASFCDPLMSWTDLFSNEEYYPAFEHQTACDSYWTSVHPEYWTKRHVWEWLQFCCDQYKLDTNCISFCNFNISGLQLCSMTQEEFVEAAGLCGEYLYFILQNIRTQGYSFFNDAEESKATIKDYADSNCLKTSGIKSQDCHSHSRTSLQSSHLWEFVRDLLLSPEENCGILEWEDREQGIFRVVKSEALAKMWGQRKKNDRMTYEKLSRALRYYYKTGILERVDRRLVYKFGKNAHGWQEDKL
Summary of the method: as §1

ETV3 = molecular target: T7, ETV3 (Homo sapiens, UniProt P41162-2 1-143)
T7 sequence: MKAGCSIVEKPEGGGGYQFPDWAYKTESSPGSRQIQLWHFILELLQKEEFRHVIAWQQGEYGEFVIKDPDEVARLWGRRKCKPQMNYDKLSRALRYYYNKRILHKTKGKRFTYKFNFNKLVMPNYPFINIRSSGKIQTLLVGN
Summary of the method: as §1

ETV6 = ETV6 (Homo sapiens, UniProt P41212 1-452)
ETV6, sequence (P41212 whole entry): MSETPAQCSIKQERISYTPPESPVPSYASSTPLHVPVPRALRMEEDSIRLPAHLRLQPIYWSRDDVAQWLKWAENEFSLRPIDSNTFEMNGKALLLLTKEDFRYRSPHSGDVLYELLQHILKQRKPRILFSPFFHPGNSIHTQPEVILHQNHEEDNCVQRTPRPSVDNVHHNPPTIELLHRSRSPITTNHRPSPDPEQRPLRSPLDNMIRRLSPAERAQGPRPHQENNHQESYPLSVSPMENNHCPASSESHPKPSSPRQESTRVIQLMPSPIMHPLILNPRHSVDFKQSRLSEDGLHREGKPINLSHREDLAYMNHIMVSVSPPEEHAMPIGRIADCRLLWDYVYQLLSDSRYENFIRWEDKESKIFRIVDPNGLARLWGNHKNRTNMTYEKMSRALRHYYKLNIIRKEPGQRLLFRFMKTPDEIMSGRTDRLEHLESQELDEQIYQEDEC
Summary of the method: as §1

| Sequence | binding signal (ERF) | binding signal (ETV3L) | binding signal (ETS2) | binding signal (SPDEF) | binding signal (ETV7) | binding signal (ELF5) | binding signal (ETV3) | binding signal (ETV6) |
| --- | --- | --- | --- | --- | --- | --- | --- | --- |
| CCTACC | 1.37 fold enrichment (6-mer frequency, TF over GST control) | 1.37 fold enrichment (6-mer frequency, TF over GST control) | 1.36 fold enrichment (6-mer frequency, TF over GST control) | 1.35 fold enrichment (6-mer frequency, TF over GST control) | 1.21 fold enrichment (6-mer frequency, TF over GST control) | 1.44 fold enrichment (6-mer frequency, TF over GST control) | 1.35 fold enrichment (6-mer frequency, TF over GST control) | 1.32 fold enrichment (6-mer frequency, TF over GST control) |
| CGAAAG | 1.11 fold enrichment (6-mer frequency, TF over GST control) | 1.05 fold enrichment (6-mer frequency, TF over GST control) | 1.11 fold enrichment (6-mer frequency, TF over GST control) | 1.07 fold enrichment (6-mer frequency, TF over GST control) | 1.19 fold enrichment (6-mer frequency, TF over GST control) | 1 fold enrichment (6-mer frequency, TF over GST control) | 1.02 fold enrichment (6-mer frequency, TF over GST control) | 1.02 fold enrichment (6-mer frequency, TF over GST control) |
| GCCTCA | 1.35 fold enrichment (6-mer frequency, TF over GST control) | 1.31 fold enrichment (6-mer frequency, TF over GST control) | 1.13 fold enrichment (6-mer frequency, TF over GST control) | 1.16 fold enrichment (6-mer frequency, TF over GST control) | 1.24 fold enrichment (6-mer frequency, TF over GST control) | 1.15 fold enrichment (6-mer frequency, TF over GST control) | 1.19 fold enrichment (6-mer frequency, TF over GST control) | 1.18 fold enrichment (6-mer frequency, TF over GST control) |
| TGACAT | 1.21 fold enrichment (6-mer frequency, TF over GST control) | 1.28 fold enrichment (6-mer frequency, TF over GST control) | 1.3 fold enrichment (6-mer frequency, TF over GST control) | 1.25 fold enrichment (6-mer frequency, TF over GST control) | 1.25 fold enrichment (6-mer frequency, TF over GST control) | 1.22 fold enrichment (6-mer frequency, TF over GST control) | 1.26 fold enrichment (6-mer frequency, TF over GST control) | 1.37 fold enrichment (6-mer frequency, TF over GST control) |
| CTCGCG | 1.41 fold enrichment (6-mer frequency, TF over GST control) | 1.44 fold enrichment (6-mer frequency, TF over GST control) | 1.47 fold enrichment (6-mer frequency, TF over GST control) | 1.4 fold enrichment (6-mer frequency, TF over GST control) | 1.38 fold enrichment (6-mer frequency, TF over GST control) | 1.42 fold enrichment (6-mer frequency, TF over GST control) | 1.42 fold enrichment (6-mer frequency, TF over GST control) | 1.36 fold enrichment (6-mer frequency, TF over GST control) |
| CCATCC | 1.12 fold enrichment (6-mer frequency, TF over GST control) | 1.31 fold enrichment (6-mer frequency, TF over GST control) | 1.23 fold enrichment (6-mer frequency, TF over GST control) | 1.56 fold enrichment (6-mer frequency, TF over GST control) | 1.24 fold enrichment (6-mer frequency, TF over GST control) | 1.3 fold enrichment (6-mer frequency, TF over GST control) | 1.27 fold enrichment (6-mer frequency, TF over GST control) | 1.2 fold enrichment (6-mer frequency, TF over GST control) |
| AACCAT | 1.07 fold enrichment (6-mer frequency, TF over GST control) | 1.16 fold enrichment (6-mer frequency, TF over GST control) | 1.12 fold enrichment (6-mer frequency, TF over GST control) | 1.11 fold enrichment (6-mer frequency, TF over GST control) | 1.15 fold enrichment (6-mer frequency, TF over GST control) | 1.08 fold enrichment (6-mer frequency, TF over GST control) | 1.16 fold enrichment (6-mer frequency, TF over GST control) | 1.13 fold enrichment (6-mer frequency, TF over GST control) |
| GGAACT | 1.48 fold enrichment (6-mer frequency, TF over GST control) | 1.71 fold enrichment (6-mer frequency, TF over GST control) | 1.88 fold enrichment (6-mer frequency, TF over GST control) | 1.94 fold enrichment (6-mer frequency, TF over GST control) | 1.56 fold enrichment (6-mer frequency, TF over GST control) | 2.25 fold enrichment (6-mer frequency, TF over GST control) | 1.93 fold enrichment (6-mer frequency, TF over GST control) | 1.84 fold enrichment (6-mer frequency, TF over GST control) |
| TGCATC | 1.4 fold enrichment (6-mer frequency, TF over GST control) | 1.34 fold enrichment (6-mer frequency, TF over GST control) | 1.39 fold enrichment (6-mer frequency, TF over GST control) | 1.88 fold enrichment (6-mer frequency, TF over GST control) | 1.37 fold enrichment (6-mer frequency, TF over GST control) | 1.35 fold enrichment (6-mer frequency, TF over GST control) | 1.29 fold enrichment (6-mer frequency, TF over GST control) | 1.33 fold enrichment (6-mer frequency, TF over GST control) |
